The source of these data is PubChem BioAssay (NCATS).

The source made the active and inactive calls. Calls follow the shape of the full dose curve.

This experiment in a line: qHTS drug screen for cell cycle checkpoint inhibitors in PARPi-resistant BRCA-mutant ovarian cancer cell lines. (AID 1963452). To be noted: PEO1/OlaR viability, CellTiter-Glo luminescence, 96 h; for Z-AUC: stronger effect = lower value. The source says:
Women's Malignancies Branch, Center for Cancer Research (CCR),
National Cancer Institute (NCI), National Institutes of Health (NIH), Bethesda, MD
Poly (ADP-ribose) polymerase inhibitors (PARPis) have changed the treatment paradigm in breast cancer gene (BRCA) - mutant high-grade serous ovarian carcinoma (HGSC). However, most patients eventually develop resistance to PARPis, highlighting an unmet need for improved therapeutic strategies. Using high-throughput drug screens, we identified ataxia telangiectasia and rad3-related protein/checkpoint kinase 1 (CHK1) pathway inhibitors as cytotoxic and further validated the activity of the CHK1 inhibitor (CHK1i) prexasertib in PARPi-sensitive and -resistant BRCA-mutant HGSC cells and xenograft mouse models. CHK1i monotherapy induced DNA damage, apoptosis, and tumor size reduction. We then conducted a phase 2 study (NCT02203513) of prexasertib in patients with BRCA-mutant HGSC. The treatment was well tolerated but yielded an objective response rate of 6% (1 of 17; one partial response) in patients with previous PARPi treatment. […] BRCA reversion mutation in previously PARPi-treated BRCA-mutant patients was not associated with resistance to CHK1i.
Among others, 1082 oncology drugs, both approved and investigational, were prioritized based on their status in clinical trial development. […] Drugs with average Z-AUC values less than -1.0 in all three cell lines were classified as "hits" resulting in 151 oncology drug hits. The screen also confirmed cross-resistance between olaparib and other PARPis (rucaparib, niraparib, and talazoparib) in PARPi-resistant PEO1/OlaR and PEO4.
[1] G. L. Lin, K. M. Wilson, M. Ceribelli, B. Z. Stanton, P. J. Woo, S. Kreimer, E. Y. Qin, X. Zhang, J. Lennon, S. Nagaraja, P. J. Morris, M. Quezada, S. M. Gillespie, D. Y. Duveau, A. M. Michalowski, P. Shinn, R. Guha, M. Ferrer, C. Klumpp-Thomas, S. Michael, C. McKnight, P. Minhas, Z. Itkin, E. H. Raabe, L. Chen, R. Ghanem, A. C. Geraghty, L. Ni, K. I. Andreasson, N. A. Vitanza, K. E.Warren, C. J. Thomas, M. Monje, Therapeutic strategies for diffuse midline glioma from high-throughput combination drug screening. Sci. Transl. Med. 11, (2019).
[2] T. M. Yamamoto, A. McMellen, Z. L. Watson, J. Aguilera, R. Ferguson, E. Nurmemmedov, T. Thakar, G. L. Moldovan, H. Kim, D. M. Cittelly, A. M. Joglar, E. P. Brennecke, H. Wilson, K. Behbakht, M. J. Sikora, B. G. Bitler, Activation of Wnt signaling promotes olaparib resistant ovarian cancer. Mol. Carcinog. 58, 1770 - 1782 (2019).
PROTOCOL TABLE (as described by Inglese J, Shamu CE and Guy RK. 2007)
SEQUENCE No. (e.g., 1, 2, 3, etc.); […] (e.g., Cells, Incubation, Reagent, etc.); VALUE; DESCRIPTION.
1; Compounds; 20nL; 1536-well white tissue culture-treated plates.
2; Cells; 5 uL; PEO1, PEO4, and PEO1/OlaR cells at 600 cells per well.
3; Incubation; 96 hr; 37C, 95% humidity, 5% CO2.
4; Reagent; 3 uL; CellTiter-Glo (Promega).
5; Incubation; 15 min; room temperature.
6; Detection; Luminescence, PHERAstar (BMG Labtech) plate reader.
NOTES (numbers refer to Sequence numbers above)
1. MIPE 5.0 compounds were acoustically dispensed by Echo Acoustic Liquid Handler (Beckman Coulter Life Sciences). Each compound was plated at an 11-point concentration range with 1:3 dilution. Bortezomib, a proteasome inhibitor (final concentration, 20 uM), was used as a positive.
2. PEO1, PEO4, and PEO1/OlaR were trypsinized and dispensed in 5 uLof growth medium using a Multidrop Combi dispenser at a density of 600 cells per well to allow compounds to be present during the exponential growth phase.
3. Plates were incubated for 96 hours at standard incubator conditions and covered by a stainless steel gasketed lid to prevent evaporation.
4. Three microliters of CellTiter-Glo (Promega) were added to each well.
5. Plates were incubated at room temperature for 15 min with a stainless-steel lid in place.
6. Luminescence readings were taken using PHERAstar (BMG Labtech). […]

[1] abbreviates: measured here: PEO1 parental Z-AUC.
Potency is read from the fitted curve at half-maximal effect.

For `CO[C@H]1C(=O)[C@]2(C)[C@@H](OC)C[C@H]3OC[C@@]3(OC(C)=O)[C@H]2[C@H](OC(=O)c2ccccc2)[C@]2(O)C[C@H](OC(=O)[C@H](O)[C@@H](NC(=O)OC(C)(C)C)c3ccccc3)C(C)=C1C2(C)C`, the Potency was 7.8 nM (active). The Z-AUC under setting [1] was -2.35. Further, the Z-AUC (measured here: PEO4 Z-AUC) is -2.45.
As to `COc1cccc2c1CCCC2CCCN1CCN(C2CCCCC2)CC1` (configuration not stated), the Z-AUC was 0.972 (inactive). For the same compound, under setting [1], the Z-AUC amounted to 0.889. Moreover, for the setting “measured here: PEO4 Z-AUC”, the Z-AUC worked out at 0.366.
On to `Clc1ccc(Cn2c(CN3CCCC3)nc3ccccc32)cc1`, for which the Z-AUC was 1.16 (inactive). Further, the Z-AUC under setting [1] came out at 0.912. Moreover, the Z-AUC (measured here: PEO4 Z-AUC) is 1.11.
With `NC(=O)c1ccc2nc(-c3ccc(Oc4ccc(Cl)cc4)cc3)[nH]c2c1`, the Z-AUC is -1.56 (inactive). In addition, under setting [1], the Z-AUC was -1.26. The Z-AUC (measured here: PEO4 Z-AUC) was -1.18.
With `O=c1cc(CN2CCOCC2)occ1OCCCCCSc1ccnc2cc(C(F)(F)F)ccc12`, the Z-AUC is -0.111 (inactive). Further, the Z-AUC under setting [1] is -0.421. For the same compound, for the setting “measured here: PEO4 Z-AUC”, the Z-AUC was -0.0909.
Take `C[N+](C)(C)CC(=O)O`: the Z-AUC was -0.734 (inactive). Under setting [1], the Z-AUC stood at 0.456. Besides, the Z-AUC (measured here: PEO4 Z-AUC) is -0.678.
For the compound `CC(C)n1cnc2c(NCCCCCCNC(=O)OC(C)(C)C)nc(NCCO)nc21`, the Z-AUC was 0.728 (inactive). Also, the Z-AUC under setting [1] was determined as 0.841. In addition, the Z-AUC (measured here: PEO4 Z-AUC) was 1.56.
In the case of `Clc1cc(Cl)cc(CNc2ncncc2-c2ccc3c(c2)OCO3)c1`, the Z-AUC is 0.335 (inactive). For the same compound, the Z-AUC under setting [1] is -0.24. For the same compound, under “measured here: PEO4 Z-AUC”, the Z-AUC was -0.467.
With `CN(C)Cc1ccc(-c2nc3cccc4c3n2CCNC4=O)cc1`, the Z-AUC is 0.426 (inactive). For the same compound, under setting [1], the Z-AUC was found to be 0.483. In addition, for the setting “measured here: PEO4 Z-AUC”, the Z-AUC turned out to be 0.475.
`CS(=O)(=O)N(Cc1ccco1)CC(O)Cn1c2ccccc2c2ccccc21` (configuration not stated): the Z-AUC was 1.06 (inactive). For the same compound, under setting [1], the Z-AUC came out at 0.549. Moreover, for the setting “measured here: PEO4 Z-AUC”, the Z-AUC was 0.481.
For `O=C(N[C@@H](c1ccccc1)[C@@H]1CCCCN1)c1cccc(C(F)(F)F)c1Cl` the same measures were 0.7 (inactive), 0.513 and 0.741.
Take `COc1cc(NC(=O)c2ccc(-c3ccc(Cl)cc3)o2)cc(OC)c1`: the Z-AUC is -0.479 (inactive). Further, the Z-AUC under setting [1] is -0.389. The Z-AUC (measured here: PEO4 Z-AUC) is -0.303.
For `O=c1cc(-c2cccc3c2Sc2ccccc2S3)oc(N2CCOCC2)c1`, the Z-AUC is 1.05 (inactive). Also, the Z-AUC under setting [1] came out at 1.03. In addition, under “measured here: PEO4 Z-AUC”, the Z-AUC was determined as 0.875.
Take `CCS(=O)(=O)N1CC(CC#N)(n2cc(-c3ncnc4[nH]ccc34)cn2)C1`: the Z-AUC is 0.685 (inactive). The Z-AUC under setting [1] was 0.902. Moreover, under “measured here: PEO4 Z-AUC”, the Z-AUC was 0.44.
